This is a sample that favours compounds with a hit; in the whole collection about 2.4% have one here.
Cruzain inh noDet – cruzain (T. cruzi) inhibition without detergent; P25779; purified cruzain, Z-FR-AMC fluorescence, no detergent; Potency, µM, inactives show max response, negative = inhibition, actives largely listed as inhibitors; 200,000 compounds, 2.3% hits; AID 1476;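 also: plate controls were enzyme without inhibitor for no effect and buffer without enzyme for full effect; nearly all actives have a fitted effect of over 40% in size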
Target sequence (P25779 123-467 limits assumed): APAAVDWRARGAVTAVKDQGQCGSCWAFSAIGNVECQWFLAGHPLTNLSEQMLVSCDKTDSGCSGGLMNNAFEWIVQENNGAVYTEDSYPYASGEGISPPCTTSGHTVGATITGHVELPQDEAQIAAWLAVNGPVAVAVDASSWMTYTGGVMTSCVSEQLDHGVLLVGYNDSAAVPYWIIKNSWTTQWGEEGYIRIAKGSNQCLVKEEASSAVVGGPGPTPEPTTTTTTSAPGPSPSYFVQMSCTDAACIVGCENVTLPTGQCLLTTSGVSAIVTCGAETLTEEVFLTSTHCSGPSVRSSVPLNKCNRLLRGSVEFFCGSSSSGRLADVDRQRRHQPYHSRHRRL
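Detergent-free condition (0.00005% Triton X-100) in acetate buffer pH 5.5 with DTT. 1.5 nM enzyme and compound were pre-mixed 15 min, then 2 uM Z-FR-AMC substrate added; reaction progress from fluorescence change between first and third reads (60 s).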
Cruzain inh Det – blocks cruzain activity in presence of Triton detergent. P25779. Potency, µM, inactives show max response, negative = inhibition, actives largely listed as inhibitors. purified cruzain, Z-FR-AMC fluorescence, 0.01% Triton. 200,000 compounds, 0.43% hits;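 also: plate controls were neutral wells for no effect and buffer without enzyme for full effect; nearly all actives have a fitted effect of over 40% in size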
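15 min RT preincubation of 1.5 nM cruzain with compound, then 2 uM Z-FR-AMC added; kinetic AMC fluorescence, 60 s delta. Triton X-100 0.01%, pH 5.5.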
* marks the source's active call; other numbers are inactive results; ? = inconclusive; ! = not confirmed by another sample. Calls follow the shape of the dose curve; as a rule, active = well fitted curve in the direction sought with a large enough effect; inconclusive = small, poorly fitted or top-dose-only effect, or another doubt; inactive = no such curve, though single readings can be large; an effect the other way counts as inactive or inconclusive. Potency is read from the fitted curve at half-maximal effect.

SMILES	Cruzain inh noDet	Cruzain inh Det
COc1ccc(-c2c(C#N)c(SCC(=O)Nc3ccc(C)cc3)nc(C)c2C(=O)Nc2ccccc2)cc1	-17%	-2%
COc1ccc(-n2c(SCC(=O)NCc3ccccc3)nc3c([nH]c4ccccc43)c2=O)cc1	18%	-4%
COc1cc(OC)c2c(-c3cccc(/C=C/c4ccc(F)cc4)c3)cc(=O)oc2c1	10µM*	3%
CCC1=Nc2cc(C(=O)NCc3ccccc3OC)ccc2Sc2ccc(Cl)cc21	32µM*	1%
Cc1ccc(NC(=O)CCCn2nc(C)c3sc4ccccc4c3c2=O)c(Cl)c1	4%	-11%
Nc1c(C(=O)c2ccc3c(c2)OCO3)sc(Nc2ccccc2F)c1S(=O)(=O)c1ccccc1	?	-4%
COc1ccc(-c2cc(-c3cccs3)c(C#N)c(SCC(=O)NCc3ccccc3OC)n2)cc1	?	6%
Cc1ccc2[nH]c(=O)c(CN(Cc3cccs3)Cc3nnnn3Cc3ccccc3)cc2c1	3%	-4%
Cc1nc(NC2=NCN(CCCN3CCOCC3)CN2)nc2c(C)cccc12	25µM*	?
Cc1ccc2nc(-c3ccncc3)c(Nc3ccc(C(C)C)cc3)n2c1	4%	-1%
Cc1ccc(NC(=O)Cn2nnc(-c3ccccc3)n2)c(C)c1	2%	3%
CCc1ccc(NC(=O)Cn2nnc(C(=O)Nc3ccc(F)cc3)c2N)cc1	?	1%
CCc1ccc(NCCC(=O)c2ccc(Br)cc2)cc1	1%	-5%
CC(C)(C)c1ccc(/C=N/NC(=S)NCc2ccccc2)cc1	?	-5%
CCOC(=O)/C=c1\s/c(=C\c2ccc(C(F)(F)F)cc2)c(=O)n1CC(=O)NCc1ccco1	?	-4%
COc1ccc(-c2cc(C(F)(F)F)nc(SCC(=O)N3CCC(C)CC3)n2)cc1	-6%	-2%
COC(=O)c1cc2sccc2n1Cc1nc(-c2cccc(Br)c2)oc1C	-14%	-3%
Oc1ccc(C2=NNC(=NCc3ccc4c(c3)OCO4)SC2)c(O)c1	?	-13%
COc1ccccc1CNc1ccnc(-c2ccccc2CN(C)C)n1	-7%	1%
N#Cc1cccc(NC(=O)c2ccc3c(c2)N(Cc2cccc(Cl)c2)C(=O)c2ccccc2S3(=O)=O)c1	6.3µM*	-3%
COc1ccc2[nH]c(=O)c(CN(Cc3cccs3)C(=S)Nc3cccc(C)c3)cc2c1	?	-3%
CCc1cccc(N2C(=O)CS(=O)(=O)C23C(=O)N(Cc2ccccc2)c2ccc(C)cc23)c1 (configuration not stated)	1.6µM*	-4%
O=C(CCS(=O)(=O)c1cccc2nsnc12)Nc1ccc(F)cc1	-1%	-3%
CCOC(=O)c1c(C)[nH]c(C(=O)COC(=O)CCS(=O)(=O)c2ccc(C)cc2)c1C	1%	?
CC(C)c1ccccc1NC(=O)COC(=O)CCN1C(=O)/C(=C\C=C\c2ccccc2)SC1=S	16µM*	-11%
SMILES	Cruzain inh noDet	Cruzain inh Det
Cc1cccc(NC(=S)NC(NC(=O)c2ccco2)C(Cl)(Cl)Cl)c1 (configuration not stated)	2%	3.2µM*
COc1ccccc1CNc1ccnc(-c2ccc3c(c2)OCO3)n1	-26%	-9%
CC1CCc2sc(NC(=S)NC(=O)c3ccccc3)c(C#N)c2C1 (configuration not stated)	25µM*	-6%
CC(=O)c1ccc(NC(=O)C(=O)c2cn(CC(=O)N3CCCCC3)c3ccccc23)cc1	10µM*	3%
O=C(c1ccc(F)cc1)n1ccc(-c2cnc(-c3ccccc3)s2)n1	6.3µM*	3%
CCn1cc(C(=O)NCc2ccccc2Cl)c(=O)c2cc(S(=O)(=O)N3CCc4ccccc4C3)ccc21	13µM*	-3%
COc1cc(/C=N/NC(N)=O)cc(Br)c1OCc1ccc(C)cc1	?	6%
Cc1ccc(C(=O)Oc2oc(-c3ccco3)nc2C=Nc2ccccc2)cc1	13µM*	10µM*
CCc1c(C)sc2c1CCN(Cc1ccccc1)C2c1ccccc1 (configuration not stated)	0%	-6%
CCc1ccc(NC(=O)C(C)OC(=O)c2ccc(NS(=O)(=O)c3ccc(C)c([N+](=O)[O-])c3)cc2)cc1 (configuration not stated)	16µM*	-1%
Fc1ccc(Nc2ncnc3ccc(-c4ccoc4)cc23)cc1	-4%	-6%
Cn1cccc1-c1nc2ccc(NC(=O)c3ccco3)cc2[nH]1	-4%	-10%
CCCC[C@@H]1C[C@H]1C(NC(=O)c1ccccc1)c1ccc(C(F)(F)F)cc1 (some centres not stated)	-12%	-3%
COc1ccc(N2CCN(c3oc(-c4ccccc4C)nc3S(=O)(=O)c3ccccc3)CC2)cc1	13µM*	-4%
Cc1ccc(/C=C(\C#N)C(=O)Nc2cccc(Cl)c2)o1	10µM*	0%
N.N.N.N.N.N.N.N.N.N.N.N.N.N.O.O.[Cl-].[Cl-].[Cl-].[Cl-].[Cl-].[Cl-].[Ru].[Ru].[Ru]	-10%	-6%
Cc1cccc(C(=O)Nc2sc3c(c2C(=O)NC(C)C)CCCC3)c1	-3%	1%
CN(C)c1ccc(NC(=O)c2sc(SCC(=O)Nc3ccc(Br)cc3)nc2N)cc1	10µM*	6%
CCOC(=O)c1cc2c(=O)n3cccc(C)c3nc2n(Cc2ccco2)c1=NC(=O)c1cccnc1	?	-9%
COc1ccccc1/C=C/C=N/n1c(-c2ccc(C)cc2)n[nH]c1=S	10µM*	-3%
COc1ccc(-n2c(=O)c(-c3ccccc3)nc3cnc(N4CCN(C)CC4)nc32)cc1	-2%	0%
COc1ccc(OC)c(NC(=O)c2cccc(S(=O)(=O)N(Cc3ccccc3)c3ccccc3OC)c2)c1	?	-1%
CCc1ccc(C(=O)COC(=O)C(Cc2ccccc2)NC(=O)C2CCC(C)CC2)cc1 (configuration not stated)	-15%	7%
Cc1cc(Br)c(OCc2ccc(C(=O)N/N=C3\CC4CC=CC34)cc2)c(Br)c1 (configuration not stated)	20µM*	-6%
CC(=O)Nc1ccc(NC(=O)C2CCN(c3c(NC(C)=O)c(C)nn3-c3ccccc3)CC2)cc1	-1%	1%
SMILES	Cruzain inh noDet	Cruzain inh Det
CC(=O)NCCC(=O)Nc1sc2c(c1-c1nc3ccccc3[nH]1)CCCC2	-13%	-9%
CCOc1ccc(C2=C(C(=O)CC)Sc3nncn3N2C(=O)CC)cc1	28%	-11%
COc1cccc(Cn2c(=O)c(-c3cccs3)nc3cncnc32)c1	-3%	1%
Cc1ccc(C(=O)NN2C(=O)/C(=C/c3cn(C)c4ccccc34)SC2=S)cc1	10µM*	1%
CCOC(=O)c1c(C)[nH]c(C)c1S(=O)(=O)N1CCCC(C(=O)N2CCN(c3cccc(C)c3C)CC2)C1 (configuration not stated)	23%	2%
COc1ccc(OC)c(NC(=O)C(=O)N/N=C/c2ccccc2[N+](=O)[O-])c1	-20%	1%
CCCCN(CC)CCCNC(=O)C1CCN(c2nc3ccc(CC)cc3s2)CC1	5%	-7%
Cn1c(=O)c2c(nc(-c3ccccc3)n2C)n(Cc2ccccc2)c1=O	20%	-2%
